# Activity calls are given as the source filed them.
# Key:
# [1] = binders of probe aFSTL3 on microarray, primary screen, stem cell growth factor project, biochemical, small-molecule microarray, fluorescence 635/667 (AID 1064); details: higher = more signal;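 also: measures binding of the biotinylated anti-FSTL3 antibody to printed compounds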
# [2] = binders from COS7 lysate, DM2A8 probe, primary screen, torsin A project, cell lysate, small-molecule microarray, fluorescence 635/667 (AID 1065); details: higher = more signal, COS7 lysate expressing mutant human TOR1A
# [3] = binders of probe aFGF2 on microarray, primary screen, stem cell growth factor project, biochemical, small-molecule microarray, fluorescence 635/667 (AID 1067); details: higher = more signal;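 also: measures binding of biotinylated aFGF2 protein to printed compounds on slides; z-score merges feature fluorescence and signal-to-noise across triplicate slides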
# [4] = binders of probe aFGF10 on microarray, primary screen, stem cell growth factor project, biochemical, small-molecule microarray, fluorescence 635/667 (AID 1071); details: higher = more signal;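 also: score merges 667 nm spot intensity and signal to noise from triplicate slides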
# [5] = molecular target: Neurogenic locus notch homolog protein 2 (Homo sapiens) (UniProt Q04721); assay: Notch2 binders on small-molecule microarrays, primary screen, biochemical, small-molecule microarray, 635 nm fluorescence, stem cell growth factors (AID 1073); details: Notch2 binding, higher = more signal
# Chain of Neurogenic locus notch homolog protein 2 (Homo sapiens) (Q04721 whole entry, looked up, canonical isoform): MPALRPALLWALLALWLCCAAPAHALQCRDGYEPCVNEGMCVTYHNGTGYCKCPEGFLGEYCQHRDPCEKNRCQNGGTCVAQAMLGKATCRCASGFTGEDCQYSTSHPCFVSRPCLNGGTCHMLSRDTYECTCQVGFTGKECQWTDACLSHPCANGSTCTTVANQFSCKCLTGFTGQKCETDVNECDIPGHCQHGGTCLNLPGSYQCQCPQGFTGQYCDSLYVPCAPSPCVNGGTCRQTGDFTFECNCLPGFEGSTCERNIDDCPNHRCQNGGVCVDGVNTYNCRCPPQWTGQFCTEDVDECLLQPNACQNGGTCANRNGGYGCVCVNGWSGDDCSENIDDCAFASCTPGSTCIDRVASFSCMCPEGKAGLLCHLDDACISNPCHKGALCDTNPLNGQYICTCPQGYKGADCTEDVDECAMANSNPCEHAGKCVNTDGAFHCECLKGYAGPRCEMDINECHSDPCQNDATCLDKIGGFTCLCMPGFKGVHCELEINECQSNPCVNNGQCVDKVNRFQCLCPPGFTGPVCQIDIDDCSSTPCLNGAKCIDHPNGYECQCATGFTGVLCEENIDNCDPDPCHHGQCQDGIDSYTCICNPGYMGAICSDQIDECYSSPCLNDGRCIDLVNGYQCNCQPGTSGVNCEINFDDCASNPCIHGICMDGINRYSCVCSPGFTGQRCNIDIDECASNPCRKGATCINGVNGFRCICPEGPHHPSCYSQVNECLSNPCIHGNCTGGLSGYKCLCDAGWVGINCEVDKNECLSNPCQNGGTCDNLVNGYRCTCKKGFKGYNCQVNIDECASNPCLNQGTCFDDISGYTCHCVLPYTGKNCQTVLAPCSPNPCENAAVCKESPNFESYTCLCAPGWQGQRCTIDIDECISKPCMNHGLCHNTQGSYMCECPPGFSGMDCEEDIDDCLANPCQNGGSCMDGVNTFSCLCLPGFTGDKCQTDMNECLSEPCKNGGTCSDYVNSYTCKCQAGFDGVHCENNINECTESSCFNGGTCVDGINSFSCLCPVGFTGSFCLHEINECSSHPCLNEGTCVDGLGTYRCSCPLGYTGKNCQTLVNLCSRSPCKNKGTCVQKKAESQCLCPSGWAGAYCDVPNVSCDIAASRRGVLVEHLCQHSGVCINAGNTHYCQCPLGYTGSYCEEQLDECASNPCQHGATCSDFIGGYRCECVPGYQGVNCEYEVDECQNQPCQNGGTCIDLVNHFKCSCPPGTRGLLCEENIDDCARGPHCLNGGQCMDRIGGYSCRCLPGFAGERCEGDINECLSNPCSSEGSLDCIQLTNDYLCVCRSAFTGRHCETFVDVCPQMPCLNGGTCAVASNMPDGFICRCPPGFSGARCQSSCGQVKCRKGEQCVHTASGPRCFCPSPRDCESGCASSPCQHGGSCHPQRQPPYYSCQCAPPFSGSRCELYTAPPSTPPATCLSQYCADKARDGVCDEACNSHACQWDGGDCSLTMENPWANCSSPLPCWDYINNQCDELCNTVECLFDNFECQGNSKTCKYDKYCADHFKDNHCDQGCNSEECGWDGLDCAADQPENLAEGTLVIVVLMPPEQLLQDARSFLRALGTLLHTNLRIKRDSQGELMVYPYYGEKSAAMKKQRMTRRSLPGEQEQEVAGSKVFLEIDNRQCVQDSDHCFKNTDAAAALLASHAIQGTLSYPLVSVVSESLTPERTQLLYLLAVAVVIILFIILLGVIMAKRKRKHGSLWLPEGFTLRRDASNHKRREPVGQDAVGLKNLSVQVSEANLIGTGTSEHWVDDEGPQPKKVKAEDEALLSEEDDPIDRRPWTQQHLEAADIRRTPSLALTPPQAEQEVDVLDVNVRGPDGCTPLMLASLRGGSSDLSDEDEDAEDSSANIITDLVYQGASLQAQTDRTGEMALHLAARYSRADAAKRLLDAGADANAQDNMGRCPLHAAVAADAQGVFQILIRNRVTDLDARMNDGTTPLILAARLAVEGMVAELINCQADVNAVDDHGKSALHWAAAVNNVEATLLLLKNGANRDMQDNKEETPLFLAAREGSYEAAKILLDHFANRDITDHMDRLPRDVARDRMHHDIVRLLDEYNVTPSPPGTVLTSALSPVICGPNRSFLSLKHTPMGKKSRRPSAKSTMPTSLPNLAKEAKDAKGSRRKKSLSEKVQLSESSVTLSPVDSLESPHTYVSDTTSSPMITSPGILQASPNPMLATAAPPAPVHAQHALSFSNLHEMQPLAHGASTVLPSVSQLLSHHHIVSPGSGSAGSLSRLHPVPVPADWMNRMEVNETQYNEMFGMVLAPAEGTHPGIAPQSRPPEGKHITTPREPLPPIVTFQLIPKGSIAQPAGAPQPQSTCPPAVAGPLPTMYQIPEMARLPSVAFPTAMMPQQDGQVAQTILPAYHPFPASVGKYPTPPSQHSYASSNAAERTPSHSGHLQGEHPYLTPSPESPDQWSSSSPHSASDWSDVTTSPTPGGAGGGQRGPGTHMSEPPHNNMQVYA
# [6] = molecular target: Pro-neuregulin-1, membrane-bound isoform (Homo sapiens) (UniProt Q02297); assay: NRG1 binders on small-molecule microarrays, primary screen, psychiatric disease protein project, biochemical, small-molecule microarray, fluorescence 635/667 (AID 1075); details: NRG1 binding, 635 nm fluorescence, higher = more signal;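 also: score combines 667 nm spot fluorescence with signal to noise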
# [7] = system: Neuregulin-1 EGF-like domain; assay: binders of neuregulin-1 EGF-like domain, primary screen, biochemical, small-molecule microarray, 635 nm fluorescence (AID 1081); details: small-molecule microarray binding, higher = more signal;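 also: binding of the protein to compounds printed on small-molecule microarray slides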
# [8] = FRG1 promoter luciferase signal modulators, primary screen, FRG1 inhibition for FSHD, cell-based, C2C12 myotubes, firefly/Renilla luciferase, luminescence (AID 1084); details: higher = more signal, called active from +8 up or from −8 down
# [9] = binders of probe aFST on microarray, primary screen, stem cell growth factor project, biochemical, small-molecule microarray, fluorescence 635/667 (AID 1086); details: higher = more signal;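 also: score merges 667 nm fluorescence with signal-to-noise of each printed compound spot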
# [10] = binders of probe aHhip on microarray, primary screen, stem cell growth factor project, biochemical, small-molecule microarray, fluorescence 635/667 (AID 1087); details: higher = more signal;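 also: score merges spot fluorescence at 667nm with spot signal to noise ratio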
# [11] = system: PRMT1 (protein arginine N-methyltransferase 1); assay: PRMT1 binders on small-molecule microarrays, primary screen, biochemical, small-molecule microarray, 635 nm fluorescence (AID 1088); details: small-molecule microarray binding, higher = more signal;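 also: binding of Prmt1 protein to compounds spotted on small-molecule microarray slides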
# [12] = yeast growth modulation, basal conditions, primary screen, YJM789 clinical isolate, OD600, 24 h (AID 1089);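 also: growth of clinical yeast isolate S. cerevisiae YJM 789 seeded 1000 cells per well; test concentration not given here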; details: S. cerevisiae YJM789 growth, higher = more signal, called active from +8 up or from −8 down
# [13] = fission yeast growth modulation, primary screen, strain 972, OD600, 24 h, no modulator (AID 1090);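 also: basal condition with compound alone and no growth modifier present; test concentration not given here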; details: S. pombe 972 growth, higher = more signal, called active from +8 up or from −8 down
# [14] = S. cerevisiae growth modulation with rapamycin, primary screen, strain BY4716, OD600, 96 h (AID 1091); details: higher = more signal, called active from +8 up or from −8 down; also: test concentration not given here
# [15] = molecular target: Torsin-1A-interacting protein 2 (Homo sapiens) (UniProt Q8NFQ8); assay: LULL1 binders on small-molecule microarray, primary screen, cell lysate, human LULL1 lysate, 635/667 nm fluorescence (AID 1092); details: hLULL1 lysate binding, 635 nm fluorescence, higher = more signal;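 also: probe is lysate of COS7 cells overexpressing human LULL1; score merges per-feature 667 nm fluorescence with signal-to-noise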
# [16] = E. coli growth modulation, two-sided OD650, primary screen, E. coli filamentation project, strain DRC41, 24 h (AID 1093); details: OD650, 24 h, higher = more signal, called active from +8 up or from −8 down;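 also: MC1000 strain lacking acrAB efflux and sulA so SOS filamentation is blocked; test concentration not given here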
# [17] = small-molecule microarray binders of probe aLefty2, primary screen, biochemical, biotinylated probe, 635/667 nm fluorescence (AID 1094); details: higher = more signal;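 also: score merges spot fluorescence near 667 nm with spot signal-to-noise ratio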
# [18] = system: Noggin (protein binding on small-molecule microarray); assay: Noggin binders on small-molecule microarray, primary screen, biochemical, 635/667 nm fluorescence (AID 1095); details: 635 nm fluorescence, higher = more signal;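 also: score merges 667 nm feature fluorescence with signal to noise over triplicate slides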
# [19] = molecular target: Neurogenic locus notch homolog protein 3 (Homo sapiens) (UniProt Q9UM47); assay: NOTCH3 binders on small-molecule microarray, primary screen, biochemical, 635/667 nm fluorescence (AID 1096); details: NOTCH3 binding, 635 nm fluorescence, higher = more signal
# Chain of Neurogenic locus notch homolog protein 3 (Homo sapiens) (Q9UM47 whole entry, looked up): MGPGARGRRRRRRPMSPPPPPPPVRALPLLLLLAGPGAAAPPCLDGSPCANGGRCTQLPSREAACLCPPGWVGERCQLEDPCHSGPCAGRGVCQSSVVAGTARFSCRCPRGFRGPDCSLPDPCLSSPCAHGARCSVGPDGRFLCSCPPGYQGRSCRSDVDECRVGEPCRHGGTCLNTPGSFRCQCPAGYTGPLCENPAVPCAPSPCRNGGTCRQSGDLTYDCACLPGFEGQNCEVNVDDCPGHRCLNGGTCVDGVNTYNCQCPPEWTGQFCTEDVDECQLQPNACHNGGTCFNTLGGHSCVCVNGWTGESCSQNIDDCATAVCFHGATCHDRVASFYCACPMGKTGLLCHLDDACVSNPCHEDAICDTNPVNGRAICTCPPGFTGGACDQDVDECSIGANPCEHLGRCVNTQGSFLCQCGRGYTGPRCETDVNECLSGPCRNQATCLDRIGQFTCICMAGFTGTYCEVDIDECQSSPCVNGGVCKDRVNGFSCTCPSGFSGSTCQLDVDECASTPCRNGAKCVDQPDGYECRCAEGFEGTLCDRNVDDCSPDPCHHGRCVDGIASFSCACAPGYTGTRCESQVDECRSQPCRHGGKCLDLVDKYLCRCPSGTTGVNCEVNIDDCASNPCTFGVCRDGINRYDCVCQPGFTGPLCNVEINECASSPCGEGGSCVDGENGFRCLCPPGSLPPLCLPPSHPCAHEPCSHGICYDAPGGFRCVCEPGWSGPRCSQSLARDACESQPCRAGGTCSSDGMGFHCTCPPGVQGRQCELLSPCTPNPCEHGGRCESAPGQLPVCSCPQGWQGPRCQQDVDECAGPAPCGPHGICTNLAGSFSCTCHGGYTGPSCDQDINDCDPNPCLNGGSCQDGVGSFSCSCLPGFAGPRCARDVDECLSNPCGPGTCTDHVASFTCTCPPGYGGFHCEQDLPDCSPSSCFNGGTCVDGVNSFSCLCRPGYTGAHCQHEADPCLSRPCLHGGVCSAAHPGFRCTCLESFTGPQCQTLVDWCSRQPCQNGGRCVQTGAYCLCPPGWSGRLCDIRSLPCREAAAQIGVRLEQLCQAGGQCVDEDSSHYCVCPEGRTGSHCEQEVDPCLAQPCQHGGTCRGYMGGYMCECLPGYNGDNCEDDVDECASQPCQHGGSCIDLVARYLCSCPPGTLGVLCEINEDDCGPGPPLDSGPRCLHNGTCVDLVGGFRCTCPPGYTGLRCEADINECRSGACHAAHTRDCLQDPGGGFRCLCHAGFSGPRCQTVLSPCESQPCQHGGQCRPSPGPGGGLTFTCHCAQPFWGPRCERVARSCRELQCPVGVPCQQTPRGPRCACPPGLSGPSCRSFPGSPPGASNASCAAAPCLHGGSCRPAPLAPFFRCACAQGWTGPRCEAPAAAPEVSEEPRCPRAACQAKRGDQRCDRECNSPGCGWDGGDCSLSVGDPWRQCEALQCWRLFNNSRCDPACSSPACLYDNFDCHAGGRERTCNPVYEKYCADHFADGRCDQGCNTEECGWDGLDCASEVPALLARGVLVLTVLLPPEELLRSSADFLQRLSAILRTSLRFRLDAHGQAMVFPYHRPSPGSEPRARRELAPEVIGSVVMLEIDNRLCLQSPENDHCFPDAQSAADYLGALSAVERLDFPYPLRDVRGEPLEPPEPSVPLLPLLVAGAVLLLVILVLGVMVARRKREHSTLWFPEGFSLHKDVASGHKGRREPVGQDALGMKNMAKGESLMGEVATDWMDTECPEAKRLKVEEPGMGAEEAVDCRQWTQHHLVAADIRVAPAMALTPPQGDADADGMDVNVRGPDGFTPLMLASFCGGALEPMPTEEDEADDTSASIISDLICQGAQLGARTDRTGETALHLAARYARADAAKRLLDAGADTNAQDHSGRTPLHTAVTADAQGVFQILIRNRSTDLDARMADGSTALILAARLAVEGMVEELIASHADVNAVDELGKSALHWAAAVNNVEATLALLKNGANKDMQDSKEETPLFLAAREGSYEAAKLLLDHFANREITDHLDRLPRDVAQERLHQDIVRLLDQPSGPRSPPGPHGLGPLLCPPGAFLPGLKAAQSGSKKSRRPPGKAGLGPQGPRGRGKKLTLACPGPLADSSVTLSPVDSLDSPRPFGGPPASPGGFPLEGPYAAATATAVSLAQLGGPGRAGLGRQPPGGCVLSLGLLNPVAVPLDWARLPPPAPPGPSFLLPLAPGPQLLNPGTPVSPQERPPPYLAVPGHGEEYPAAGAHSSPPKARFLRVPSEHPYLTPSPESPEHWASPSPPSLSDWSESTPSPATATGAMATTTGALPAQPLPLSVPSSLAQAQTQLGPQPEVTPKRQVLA
# [20] = small-molecule microarray binders of probe aEGFR, primary screen, biochemical, biotinylated probe, 635/667 nm fluorescence (AID 1097); details: higher = more signal;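 also: probe is a biotinylated anti-EGFR antibody binding compounds printed on slides; score combines fluorescence near 667 nm and signal to noise of each spot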
Structure (SMILES),composite z-score [1],composite z-score [2],composite z-score [3],composite z-score [4],composite z-score [5],composite z-score [6],composite z-score [7],z-score [8],composite z-score [9],composite z-score [10],composite z-score [11],z-score [12],z-score [13],z-score [14],composite z-score [15],z-score [16],composite z-score [17],composite z-score [18],composite z-score [19],composite z-score [20]
CCOC(=O)C[C@H]1[C@H](OC(=O)Cc2ccc3c(c2)OCO3)[C@@H](NC(=O)c2ccccc2)c2cc(OCCCO)ccc2N1C(=O)Cc1ccc(OC)cc1,-0.483,0.147,-0.0038,0.306,0.523,0.726,0.049,-2.56 (inactive),-0.249,-0.261,0.498,-2.62 (inactive),-0.91 (inactive),-0.602 (inactive),0.837,-0.429 (inactive),-0.0915,0.0752,0.206,-0.0978
C=CCOC(=O)[C@@H]1[C@H]2C(=O)O[C@H](c3ccccc3)[C@H](c3ccccc3)N2[C@H](c2ccc(OCCOC(=O)[C@H]3C[C@H]4C(=O)NCC(=O)N4[C@H]3c3ccc(O)cc3)cc2)[C@@]12C(=O)Nc1ccc(I)cc12,-0.223,0.826,-0.0834,0.22,0.948,0.675,0.86,1.2 (inactive),0.377,-0.54,1.53,1.22 (inactive),0.761 (inactive),4.27 (inactive),2.08,-0.615 (inactive),-0.162,1.59,1.15,0.0026
CCCCC(O)C1C=CC2C(=O)NC(=O)C2N1Nc1ccc(Cl)cc1Cl (stereo not given),0.439,-0.384,0.0127,0.612,0.866,1.3,1.09,0.0812 (inactive),0.691,-0.27,-0.338,-25.2 (active),-8.47 (active),-1.58 (inactive),2.28,-1.55 (inactive),0.259,-0.314,0.303,-0.0232
CCOC(=O)C[C@H]1[C@H](OC(=O)c2ccc(C(=O)c3ccccc3)cc2)[C@@H](NC(=O)c2ccc3ccccc3c2)c2cc(OCCCO)ccc2N1C(=O)c1ccc2ccccc2n1,-0.432,0.761,-0.101,0.746,0.5,0.43,0.53,0.476 (inactive),0.392,-0.151,1.26,0.216 (inactive),-0.629 (inactive),0.256 (inactive),0.962,1.79 (inactive),0.0249,0.836,1.03,0.111
CCOC(=O)C1=CC[C@@H](c2ccc(F)cc2)N(S(=O)(=O)c2ccc(C)cc2)[C@H]1c1ccc([N+](=O)[O-])cc1,-0.283,-0.237,-0.0277,0.639,1.26,1.1,1,-0.507 (inactive),0.919,-0.0645,0.518,0.342 (inactive),1.32 (inactive),6.03 (inactive),2.5,0.543 (inactive),0.0322,-0.234,0.73,-0.0409
CC(C)(C)OC(=O)CC[C@]1(C(N)=O)N=C(c2ccc(OCCCO)cc2)O[C@H]1c1ccccc1CN=[N+]=[N-],0.68,1.13,0.191,0.873,1.53,2.66,1.47,5.29 (inactive),0.441,0.0722,1.15,1.33 (inactive),0.835 (inactive),0.56 (inactive),3.62,0.528 (inactive),0.314,0.0447,1.08,0.306
COC(=O)[C@@H]1N=C(c2ccc(OCCCO)cc2)O[C@@H]1c1ccccc1CN=[N+]=[N-],0.879,-0.744,0.0062,-0.784,-0.549,1.21,0.945,1.81 (inactive),0.646,0.291,1.01,0.23 (inactive),-0.956 (inactive),-1.14 (inactive),1.74,1.05 (inactive),0.109,-0.0395,0.327,-0.0802
CC(C)C(=C=CC[C@@H](O)c1ccc(OCCO)cc1)CCO,-0.226,-0.0605,-0.128,0.127,-0.0765,0.346,0.402,0.0636 (inactive),-0.315,0.0505,0.693,-1.21 (inactive),-1.32 (inactive),-1.4 (inactive),-0.0081,1.23 (inactive),-0.225,0.96,0.271,-0.146
CCOC(=O)C1=CCC(c2cc3ccccc3[nH]2)N(S(=O)(=O)c2ccccc2[N+](=O)[O-])C1 (stereo not given),-0.191,0.0999,-0.0481,0.465,1.37,1.48,0.957,-2.98 (inactive),0.361,0.0505,0.659,-0.134 (inactive),1.18 (inactive),1.41 (inactive),3.07,-0.424 (inactive),-0.125,0.674,0.356,0.0357
COCCOC(=O)N1C(=O)[C@@]2(c3cc(C#CC4=CCCCC4)ccc31)[C@H](c1ccccc1OCCO)N1[C@H](c3ccccc3)[C@H](c3ccccc3)OC(=O)[C@H]1[C@@H]2C(N)=O,-0.42,0.599,0,0.525,0.931,-0.253,1.05,-0.89 (inactive),0.366,-0.217,1.56,0.05 (inactive),-0.96 (inactive),1.69 (inactive),1.66,2.66 (inactive),-0.107,1.39,1.1,-0.0211

# Source: PubChem BioAssay
